Laboratory results taken from PubChem BioAssay (Tox21).
Several values for one entry are separate records, joined by “and”; a condition that tells them apart may be missing. Equal entries are not always repeated. Inconclusive results are not listed. Activity calls are given as the source filed them. Unless noted, the call rests on the fitted dose curve; in most records, active means well fitted curve in the direction sought with a large enough effect in the repeat runs; inconclusive means weak or mixed curves; inactive means no such curve, though single readings can be large; an effect the other way counts as inactive or inconclusive.

Key:
[1] = target: Luciferin 4-monooxygenase (Photinus pyralis) (UniProt P08659); assay: qHTS assay to identify small molecule inhibitors of firefly luciferase (AID 1224835); further: nearly all actives have a fitted effect of over 25% in size
Sequence of Luciferin 4-monooxygenase (Photinus pyralis) (P08659 whole entry, looked up): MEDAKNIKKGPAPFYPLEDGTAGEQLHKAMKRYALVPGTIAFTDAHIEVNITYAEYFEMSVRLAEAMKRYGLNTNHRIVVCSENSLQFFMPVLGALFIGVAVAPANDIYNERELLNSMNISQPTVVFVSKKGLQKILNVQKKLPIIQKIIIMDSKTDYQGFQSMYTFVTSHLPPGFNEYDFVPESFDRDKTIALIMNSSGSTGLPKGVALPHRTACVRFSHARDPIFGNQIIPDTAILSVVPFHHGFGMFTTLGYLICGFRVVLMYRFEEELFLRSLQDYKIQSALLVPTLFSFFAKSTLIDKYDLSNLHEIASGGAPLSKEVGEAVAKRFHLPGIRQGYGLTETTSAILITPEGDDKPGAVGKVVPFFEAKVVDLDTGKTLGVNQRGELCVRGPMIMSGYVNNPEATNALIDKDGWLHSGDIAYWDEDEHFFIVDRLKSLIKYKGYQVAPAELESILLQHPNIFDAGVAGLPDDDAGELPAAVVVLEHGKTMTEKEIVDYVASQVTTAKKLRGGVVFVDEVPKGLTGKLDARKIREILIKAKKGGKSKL
Method in brief: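 Inhibition of purified Photinus luciferase is measured by luminescence. Substrate levels (D-luciferin, ATP) sit at their KM values. Each compound is tested in a concentration series.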

[2] = qHTS assay to identify small molecule agonists of the constitutive androstane receptor (CAR) signaling pathway - cell viability counter screen (AID 1224836); further: nearly all actives have a fitted effect of over 45% in size
Method in brief: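 HepG2 cells stably carrying hCAR and a CYP2B6-2.2kb reporter; 15-concentration compounds plus PK11195 (final 0.75 uM), 23 hr at 37 C/5% CO2. Viability read by CellTiter-Fluor fluorescence.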

[3] = qHTS assay to identify small molecule antagonists of the constitutive androstane receptor (CAR) signaling pathway - cell viability counter screen (AID 1224837); further: nearly all actives have a fitted effect of over 45% in size
Method in brief: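 Fluorescence from CellTiter-Fluor served as the viability signal. Human hepatoma HepG2 cells stably bearing hCAR and CYP2B6-2.2kb received compound plus CITCO (50 nM final) for 23 hr.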

[4] = target: Nuclear receptor subfamily 1 group I member 3 (Homo sapiens) (UniProt Q14994); assay: qHTS assay to identify small molecule antagonists of the constitutive androstane receptor (CAR) signaling pathway (AID 1224838);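 further: HepG2 cells stably expressing hCAR with CYP2B6 luciferase reporter stimulated by CITCO; nearly all actives have a fitted effect of over 40% in size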
Sequence of Nuclear receptor subfamily 1 group I member 3 (Homo sapiens) (Q14994 whole entry, looked up): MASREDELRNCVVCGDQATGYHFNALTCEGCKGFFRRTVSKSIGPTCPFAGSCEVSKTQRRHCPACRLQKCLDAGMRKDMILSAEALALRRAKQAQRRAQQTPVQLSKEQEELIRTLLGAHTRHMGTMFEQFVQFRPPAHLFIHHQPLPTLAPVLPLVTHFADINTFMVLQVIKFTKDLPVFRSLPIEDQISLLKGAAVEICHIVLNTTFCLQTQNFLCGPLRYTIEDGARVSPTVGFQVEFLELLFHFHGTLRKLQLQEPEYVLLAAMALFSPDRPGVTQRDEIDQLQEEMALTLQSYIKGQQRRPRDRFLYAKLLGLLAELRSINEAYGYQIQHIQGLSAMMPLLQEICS
Method in brief: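 Quantitative HTS in double-stable HepG2-CYP2B6-hCAR cells. After 4 h plating, cells get compound (15 concentrations) and CITCO at 50 nM final, incubate 24 h at 37 C, then ONE-Glo luminescence is read.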

[5] = target: Nuclear receptor subfamily 1 group I member 3 (Homo sapiens) (UniProt Q14994); assay: qHTS assay to identify small molecule agonists of the constitutive androstane receptor (CAR) signaling pathway (AID 1224839);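 further: HepG2 cells stably carrying human CAR and a CYP2B6 luciferase reporter; nearly all actives have a fitted effect of over 15% in size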
Method in brief: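 HepG2 cells stably co-transfected with hCAR and a CYP2B6-2.2kb luciferase reporter; compounds at 15 concentrations with 0.75 uM PK11195 present. After 24 hr at 37 C, luciferase read by ONE-Glo luminescence.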

[6] = qHTS assay to identify small molecule antagonists of the estrogen related receptor signaling pathway with the pleiotropic PPARgamma coactivator (PGC) from Tox21 10K library - cell viability counter screen (AID 1224840; active means well fitted cell-killing curve with a large enough effect in the repeat runs, not every such curve was filed as active; further: nearly all actives have a fitted effect of over 40% in size; further: potency means the concentration at half of the fitted maximal effect)
Method in brief: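 Compounds in DMSO, alongside positive and negative controls, were pinned onto PGC/ERR cells (2,000 per well). Exposure lasted 17.5 hours at 37 C, followed by a 30-minute CellTiter-Fluor incubation and fluorescence reading.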

[7] = target: Thyrotropin receptor (Homo sapiens) (UniProt P16473); assay: qHTS assay to identify small molecule agonists of the thyroid stimulating hormone receptor (TSHR) signaling pathway (AID 1224843; calls by dose curve; further: nearly all actives have a fitted effect of over 45% in size; further: potency means the concentration at half of the fitted maximal effect)
Sequence of Thyrotropin receptor (Homo sapiens) (P16473 whole entry, looked up): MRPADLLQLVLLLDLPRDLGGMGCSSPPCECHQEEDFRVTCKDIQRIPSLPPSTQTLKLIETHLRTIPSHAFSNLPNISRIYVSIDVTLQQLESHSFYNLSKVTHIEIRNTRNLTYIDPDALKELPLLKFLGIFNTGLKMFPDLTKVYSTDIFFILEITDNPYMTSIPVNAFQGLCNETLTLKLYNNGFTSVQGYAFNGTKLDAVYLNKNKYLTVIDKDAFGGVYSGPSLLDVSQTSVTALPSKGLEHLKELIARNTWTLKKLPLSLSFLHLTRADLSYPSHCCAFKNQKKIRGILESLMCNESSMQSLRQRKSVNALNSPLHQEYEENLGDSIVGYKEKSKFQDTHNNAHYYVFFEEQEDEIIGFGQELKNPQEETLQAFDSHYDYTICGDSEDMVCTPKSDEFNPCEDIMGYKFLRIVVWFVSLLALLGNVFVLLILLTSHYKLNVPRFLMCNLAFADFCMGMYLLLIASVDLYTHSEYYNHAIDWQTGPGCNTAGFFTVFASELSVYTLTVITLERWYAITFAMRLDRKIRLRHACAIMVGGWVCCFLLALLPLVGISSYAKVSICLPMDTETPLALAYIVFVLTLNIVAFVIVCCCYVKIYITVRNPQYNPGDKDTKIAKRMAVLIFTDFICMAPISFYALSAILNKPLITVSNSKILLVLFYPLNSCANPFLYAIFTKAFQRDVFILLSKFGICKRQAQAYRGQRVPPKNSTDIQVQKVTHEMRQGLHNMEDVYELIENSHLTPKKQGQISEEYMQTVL
Method in brief: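 Screening of the Tox21 10K collection used HEK293 cells engineered with TSHR at 800 cells per well. After a 30-min room-temperature compound exposure, HTRF cAMP reagents were added and fluorescence recorded 1 h later.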

[8] = qHTS assay to identify small molecule agonists of the hypoxia (HIF-1) signaling pathway - cell viability counter screen (AID 1224844; calls by dose curve; further: nearly all actives have a fitted effect of over 50% in size; further: potency means the concentration at half of the fitted maximal effect)
Method in brief: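 Luminescent ATP content (CellTiter-Glo, 30 min, room temperature) served as the viability measure in HRE-bla ME-180 cells exposed to compounds for 17 hrs in low-serum medium (0.5% dialyzed FBS).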

[9] = qHTS assay to identify small molecule agonists of the hypoxia (HIF-1) signaling pathway (AID 1224846; active means well fitted activation curve with a large enough effect in the signal ratio in the repeat runs, not every such curve was filed as active; the % refers to the signal ratio)
Method in brief: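 Measured by blue/green FRET after loading CCF4-AM: beta-lactamase expressed from a hypoxia response element in ME-180 cells. Test agents were delivered in DMSO and left 17 hrs; cells had been plated 5 hrs earlier in low-serum (0.5% dialyzed FBS) medium.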

[10] = qHTS RealTime-Glo MT Cell Viability Assay in HepG2 cells - 24 hour (AID 1224867); further: nearly all actives have a fitted effect of over 50% in size; further: potency means the concentration at half of the fitted maximal effect
Method in brief: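 Cell number in HepG2 cultures estimated from NanoLuc luminescence generated by metabolic reduction of a prosubstrate by living cells. The homogeneous, nonlytic format allowed repeated reads at 0, 8, 16, 24, 32 and 40 h of compound exposure.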

[11] = qHTS RealTime-Glo MT Cell Viability Assay in HEK293 cells - 32 hour (AID 1224868); further: nearly all actives have a fitted effect of over 50% in size; further: potency means the concentration at half of the fitted maximal effect; on activity change, negative = cytotoxic: top concentration of the series differs between compounds
Method in brief: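 Homogeneous bioluminescent viability format in HEK293 cells (600 cells/well). Following 5 h at 37 C/5% CO2, 23 nL compound was pintooled; the signal was measured repeatedly during 40 h incubation.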

[12] = A CellTox Green Cytotoxicity Assay to monitor cytotoxicity in HEK293 cells - 0 hour (AID 1224869); further: nearly all actives have a fitted effect of over 50% in size
Method in brief: (§1)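 Each value comes from one timepoint of a single continuous run in which HEK293 cells with CellTox Green were exposed to compound for up to 40 h at 37 C, dye fluorescence rising with cell death.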

[13] = qHTS RealTime-Glo MT Cell Viability Assay in HepG2 cells - 40 hour (AID 1224870); further: nearly all actives have a fitted effect of over 50% in size; further: potency means the concentration at half of the fitted maximal effect
Method in brief: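 Real-time viability: cells seeded at 600 per well together with NanoLuc and cell-permeant prosubstrate, compounds added after 5 h incubation. Luminescence tracked at 0, 8, 16, 24, 32 and 40 h of exposure.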

[14] = A CellTox Green Cytotoxicity Assay to monitor cytotoxicity in HEK293 cells - 40 hour (AID 1224871); further: nearly all actives have a fitted effect of over 45% in size; further: potency means the concentration at half of the fitted maximal effect
Method in brief: as §1

[15] = qHTS assay to identify small molecule agonists of H2AX (AID 1224845; active means well fitted activation curve with a large enough effect in the signal ratio in the repeat runs, not every such curve was filed as active; the % refers to the signal ratio)
Method in brief: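 Phospho-H2AX Ser139 measured by HTRF (ex 320 nm; em 665 and 620 nm) after 24 hr antibody incubation. Compounds, 15 concentrations, 0.76% DMSO, were applied to CHO-K1 cells for 3hr at 37C before lysis.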

[16] = qHTS assay to identify small molecule antagonists of the estrogen related receptor signaling pathway with the pleiotropic PPARgamma coactivator (PGC) from Tox21 10K library (AID 1224841; call rule not given here)
Method in brief: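 Compound exposure ran 18 hours at 37 C in PGC/ERR cells (2,000/well) that had first rested 6 hours in a 37 C/5% CO2 incubator. Luciferase activity was then detected with One-Glo after a 30-minute room-temperature step.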

[17] = qHTS assay to identify small molecule antagonists of the estrogen related receptor (ERR) signaling pathway from Tox21 library (AID 1224848); further: nearly all actives have a fitted effect of over 50% in size; further: potency means the concentration at half of the fitted maximal effect
Method in brief: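 Antagonist-mode screen of the Tox21 10K library in an NTP-provided ERR reporter cell line; 18 h compound exposure at 37 C, luminescence measured with ONE-Glo.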

[18] = qHTS assay to identify small molecule agonists of the estrogen related receptor (ERR) signaling pathway from Tox21 library (AID 1224849; calls by dose curve; further: nearly all actives have a fitted effect of over 15% in size); settings: ERR reporter cell line, ONE-Glo luciferase, 18 h
Method in brief: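 We plated ERR reporter cells, waited 6 h, added compounds in DMSO by pin tool and incubated them 18 h at 37 C. ONE-Glo was then added and luminescence read after 30 min.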

[19] = qHTS assay to identify small molecule agonists of H2AX - cell viability counter screen (AID 1224847; calls by dose curve; further: nearly all actives have a fitted effect of over 30% in size; further: potency means the concentration at half of the fitted maximal effect;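 on activity change, negative = cytotoxicity: wild-type CHO-K1 cells; top concentration of the series differs between compounds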)
Method in brief: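 CHO-K1 cells plated overnight at 37C, then exposed 3 h at 37C to compounds at 15 concentrations (0.76% DMSO final). Viability by CellTiter-Glo luminescence after 30 min at room temperature.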

[20] = qHTS assay to identify small molecule agonists of the estrogen related receptor signaling pathway with the pleiotropic PPARgamma coactivator (PGC) from Tox21 10K library (AID 1224842); further: nearly all actives have a fitted effect of over 15% in size
Method in brief: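 Luminescence from One-Glo (30 min, room temperature) measured after PGC/ERR cells had 18 h at 37 C with pinned compound (23 nL in DMSO). Cells had been seeded at 2,000 per well and pre-incubated 6 h.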
On the % scale 0 is the no-effect control and ±100 the full control effect.

CC1(C)CCC[C@]2(C)[C@H]3CC(=O)O[C@]3(C)CC[C@@H]12
inactive: Potency [1] | Potency [2] | Potency [3] | Potency [4] | Potency [5] | Potency [6] | Potency [8] | Potency [9] | Potency [10] | Potency [11] | Potency [12] | Potency [13]
active: Potency [7] 19.3 µM | Potency [14] 49 µM

CC(C)(C)CC(C)(C)c1ccc(Nc2ccc(C(C)(C)CC(C)(C)C)cc2)cc1
inactive: activity change, negative = inhibition [1] -2.16% [at 10.5 µM] | viability change, negative = cytotoxic [2] -0.428% [at 8.39 µM] | activity change, negative = cytotoxicity [3] 7.27% [at 8.39 µM] | activity, negative = inhibition [4] 33.1% [at 8.39 µM] | viability change, negative = cytotoxic [6] -0.792% [at 8.39 µM] | activation [7] 21.9% [at 8.39 µM] | activity change, negative = cytotoxicity [8] 0.53% [at 6.97 µM] | activation (H2AX phosphorylation) [15] 0.788% [at 14 µM] | activation [9] 3.2% [at 7.01 µM] | activity change, negative = cytotoxicity [10] 0.0274% [at 6.97 µM] | activity change, negative = cytotoxic [11] 9.22% [at 6.97 µM] | cytotoxicity [12] 3.78% [at 6.97 µM] | activity change, negative = cytotoxic [13] -1.04% [at 6.97 µM] | cytotoxicity increase [14] 0.599% [at 6.97 µM]

CCCCCCCCCCCCOC(=O)c1ccc(O)cc1
inactive: Potency [1] | Potency [2] | Potency [3] | Potency [4] | Potency [5] | Potency [6] | Potency [8] | Potency [9] | Potency [10] | Potency [13] | Potency [14]

CCCCCc1ccc(Cl)cc1
inactive: Potency [1] | Potency [2] | Potency [3] | Potency [6] | Potency [16] | Potency [7] | Potency [8] | Potency [15] | Potency [9] | Potency [17] | activity change, positive = activation ([18]; at 92.4 µM (top of the series)) -14.2% | Potency [10] | Potency [12] | Potency [13] | Potency [14]
active: Potency [11] 15.5 µM

NC(=O)c1cccc([N+](=O)[O-])c1
inactive: Potency [1] | Potency [2] | Potency [3] | Potency [6] | Potency [7] | Potency [8] | Potency [15] | Potency [9] | Potency [19] | Potency [10] | Potency [11] | Potency [12] | Potency [13]

C#CC1(O)CC[C@H]2[C@@H]3CCC4=CCCC[C@@H]4[C@H]3CC[C@@]21C (stereo partly drawn)
inactive: Potency [1] | Potency [2] | Potency [3] | Potency [16] | Potency [15] | activity change, positive = activation ([18]; at 42.5 µM (top of the series)) -49.7% | activity change, positive = activation ([18]; at 92.4 µM (top of the series)) -45.9% | Potency [12]
active: Potency [6] 33.5 µM | Potency [7] 19.3 µM | Potency [8] 21.9 µM and 15.1 µM | Potency [19] 89.8 µM | Potency [17] 61.1 µM and 26.6 µM | Potency [10] 21.3 µM | Potency [11] 17.4 µM and 19 µM | Potency [13] 49 µM and 23.9 µM | Potency [14] 34.7 µM and 21.3 µM

CCOc1ccc2ccccc2c1C(=O)N[C@@H]1C(=O)N2[C@@H]1SC(C)(C)[C@@H]2C(=O)O
inactive: Potency [1] | Potency [2] | Potency [3] | Potency [6] | Potency [16] | Potency [20] | Potency [7] | Potency [8] | Potency [15] | Potency [9] | Potency [19] | Potency [17] | activity change, positive = activation ([18]; at 42.5 µM (top of the series)) -0.57% | Potency [10] | Potency [11] | Potency [12] | Potency [13] | Potency [14]

Cc1ccc(C)cc1
inactive: Potency [1] | Potency [2] | Potency [3] | Potency [6] | Potency [16] | Potency [20] | Potency [8] | Potency [15] | Potency [9] | Potency [17] | activity change, positive = activation ([18]; at 92.4 µM (top of the series)) 0.373% | Potency [10] | Potency [12] | Potency [13] | Potency [14]
